# Results reported in ChEMBL document CHEMBL5606458, “ASAP - ZIKV NS2B-NS3 protease fluorescence single point” (2024).
# In all, about 2,700 compounds went through this assay and about 160 (5.9%) showed an effect of 50% or more. What follows is part of a selection rich in strong results, with near analogues and random picks from the rest.
# Biological target: Nonstructural protein 3 (Zika virus) (UniProt A0A024AXB9)
# Sequence (A0A024AXB9 as listed by the source): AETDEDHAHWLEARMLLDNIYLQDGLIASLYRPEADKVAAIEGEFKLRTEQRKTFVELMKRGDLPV
smiles,measurement,setting,value
Cc1cnccc1NC(=O)c1cccn(CC2CCNCC2)c1=O,inhibition,"PRVABC59, Concentration 49.5 uM, Number of replicates 2.0, Standard deviation 3.2606712103202136 %",0.531%
same,inhibition,"PRVABC59, Concentration 99.01 uM, Number of replicates 2.0, Standard deviation 2.3019517896210857 %",3.91%
same,inhibition,"PRVABC59, Concentration 198.0 uM, Number of replicates 2.0, Standard deviation 2.0430462280295743 %",7.25%
c1ccc2c([C@H]3CCN(CC[C@H]4CCCOC4)C3)c[nH]c2c1,inhibition,"PRVABC59, Concentration 49.5 uM, Number of replicates 2.0, Standard deviation 1.010318627219257 %",5.96%
same,inhibition,"PRVABC59, Concentration 99.01 uM, Number of replicates 2.0, Standard deviation 2.5976606536818863 %",9.61%
same,inhibition,"PRVABC59, Concentration 198.0 uM, Number of replicates 2.0, Standard deviation 2.1960692966802595 %",20.4%
CCn1ccnc(N2CC[C@H](c3ccn[nH]3)C2)c1=O,inhibition,"PRVABC59, Concentration 49.5 uM, Number of replicates 2.0, Standard deviation 1.2586397664505307 %",6.21%
same,inhibition,"PRVABC59, Concentration 99.01 uM, Number of replicates 2.0, Standard deviation 2.3660377586558408 %",15.1%
same,inhibition,"PRVABC59, Concentration 198.0 uM, Number of replicates 2.0, Standard deviation 2.03279173119948 %",28.1%
NCc1cccc(NC(=O)Cc2ccc(OCc3ccccc3)cc2)c1,inhibition,"PRVABC59, Concentration 49.5 uM, Number of replicates 2.0, Standard deviation 0.6755896628980406 %",-0.82%
same,inhibition,"PRVABC59, Concentration 99.01 uM, Number of replicates 2.0, Standard deviation 0.4165875428765907 %",8.98%
same,inhibition,"PRVABC59, Concentration 198.0 uM, Number of replicates 2.0, Standard deviation 2.4964043674210097 %",40.9%
NCc1cccc(CNC(=O)[C@@H](NC(=O)OCc2ccccc2)c2ccc(OCc3ccccc3)cc2)c1,inhibition,"PRVABC59, Concentration 49.5 uM, Number of replicates 2.0, Standard deviation 0.160775728553173 %",99.2%
same,inhibition,"PRVABC59, Concentration 99.01 uM, Number of replicates 2.0, Standard deviation 0.12446874737194843 %",99%
same,inhibition,"PRVABC59, Concentration 198.0 uM, Number of replicates 2.0, Standard deviation 0.3293253590204834 %",98.1%
NCc1cccc(NC(=O)[C@@H](NC(=O)OCc2ccccc2)c2ccc(F)c(F)c2)c1,inhibition,"PRVABC59, Concentration 49.5 uM, Number of replicates 2.0, Standard deviation 0.33969955290034887 %",-2.45%
same,inhibition,"PRVABC59, Concentration 99.01 uM, Number of replicates 2.0, Standard deviation 0.8168349211729018 %",6.3%
same,inhibition,"PRVABC59, Concentration 198.0 uM, Number of replicates 2.0, Standard deviation 1.2939689407463024 %",43.9%
NCc1cccc(NC(=O)c2ccc(OCc3ccccc3)cc2)c1,inhibition,"PRVABC59, Concentration 49.5 uM, Number of replicates 2.0, Standard deviation 1.3665778981704908 %",1.2%
same,inhibition,"PRVABC59, Concentration 99.01 uM, Number of replicates 2.0, Standard deviation 3.6407499729049095 %",22.5%
same,inhibition,"PRVABC59, Concentration 198.0 uM, Number of replicates 2.0, Standard deviation 29.263434924261905 %",26.6%
NCc1cccc(NC(=O)[C@@H](NC(=O)OCc2ccccc2)c2ccc(F)cc2)c1,inhibition,"PRVABC59, Concentration 49.5 uM, Number of replicates 2.0, Standard deviation 0.5315909510099626 %",1.43%
same,inhibition,"PRVABC59, Concentration 99.01 uM, Number of replicates 2.0, Standard deviation 0.7442277023062145 %",8.36%
same,inhibition,"PRVABC59, Concentration 198.0 uM, Number of replicates 2.0, Standard deviation 0.5134389777058966 %",25.7%
NCc1cccc(NC(=O)[C@@H](NC(=O)OCc2ccccc2)c2ccc(Br)cc2)c1,inhibition,"PRVABC59, Concentration 49.5 uM, Number of replicates 2.0, Standard deviation 0.867338983981324 %",10%
same,inhibition,"PRVABC59, Concentration 99.01 uM, Number of replicates 2.0, Standard deviation 0.4728161592371566 %",98.2%
same,inhibition,"PRVABC59, Concentration 198.0 uM, Number of replicates 2.0, Standard deviation 0.18671930544775084 %",97.9%
CCCCCC(=O)N[C@H](C(=O)NCc1ccc(NC(=N)N)cc1)c1ccc(OCc2ccccc2)cc1,inhibition,"PRVABC59, Concentration 49.5 uM, Number of replicates 2.0, Standard deviation 4.889627391275408 %",4.26%
same,inhibition,"PRVABC59, Concentration 99.01 uM, Number of replicates 2.0, Standard deviation 2.962062980256652 %",19.3%
same,inhibition,"PRVABC59, Concentration 198.0 uM, Number of replicates 2.0, Standard deviation 2.9458988209157537 %",67.5%
C[C@@H](C(=O)Nc1cccc(CN)c1)c1ccc(OCc2ccccc2)cc1,inhibition,"PRVABC59, Concentration 49.5 uM, Number of replicates 2.0, Standard deviation 0.17467234529733644 %",-0.009%
same,inhibition,"PRVABC59, Concentration 99.01 uM, Number of replicates 2.0, Standard deviation 10.257482850017862 %",21.6%
same,inhibition,"PRVABC59, Concentration 198.0 uM, Number of replicates 2.0, Standard deviation 0.22285904793408415 %",62.2%
c1ccc2c([C@H]3CCN(CCC4CCOCC4)C3)c[nH]c2c1,inhibition,"PRVABC59, Concentration 49.5 uM, Number of replicates 2.0, Standard deviation 1.2406953242285323 %",12.1%
same,inhibition,"PRVABC59, Concentration 99.01 uM, Number of replicates 2.0, Standard deviation 0.23839741086829247 %",18.5%
same,inhibition,"PRVABC59, Concentration 198.0 uM, Number of replicates 2.0, Standard deviation 0.8459297336369422 %",27.9%
O=S(=O)(Nc1ccc(Oc2ccccc2Cl)cc1)c1c[nH]c2ccc(Cl)cc12,inhibition,"PRVABC59, Concentration 49.5 uM, Number of replicates 2.0, Standard deviation 1.8433959322838933 %",11%
same,inhibition,"PRVABC59, Concentration 99.01 uM, Number of replicates 2.0, Standard deviation 3.1252865977713378 %",14.3%
same,inhibition,"PRVABC59, Concentration 198.0 uM, Number of replicates 2.0, Standard deviation 3.9544884158217 %",39%
O=C1NCc2ccccc2C12CCN(Cc1cc3ccc(F)cc3[nH]1)CC2,inhibition,"PRVABC59, Concentration 49.5 uM, Number of replicates 2.0, Standard deviation 3.3747851513626115 %",6.9%
same,inhibition,"PRVABC59, Concentration 99.01 uM, Number of replicates 2.0, Standard deviation 2.4802388593809592 %",13.2%
same,inhibition,"PRVABC59, Concentration 198.0 uM, Number of replicates 2.0, Standard deviation 2.1357042200194405 %",18.5%
